# Laboratory results: PubChem BioAssay (Tox21)
# Results filed as inconclusive are left out. Where a call stands in place of a potency, no number is given. A number with no mark means an inactive call. Activity calls are given as the source filed them. Unless noted, the call rests on the fitted dose curve; in most records, active means well fitted cell-killing curve with a large enough effect in the repeat runs; inconclusive means weak or mixed curves, or effect the other way; inactive means no such curve, though single readings can be large or run the other way.
# Biological target: Peroxisome proliferator-activated receptor gamma (Homo sapiens) (UniProt P37231)
# Assay: qHTS assay to identify small molecule agonists of the peroxisome proliferator-activated receptor gamma (PPARg) signaling pathway (AID 743094; active means well fitted activation curve with a large enough effect in the signal ratio in the repeat runs, not every such curve was filed as active; the % refers to the signal ratio; further: potency means the concentration at half of the fitted maximal effect)
# Settings: HEK293H PPARg-UAS-bla, beta-lactamase FRET ratio, 17 h; series mostly up to 57 µM; activation: at the top concentration
# How it was run: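 Beta-lactamase FRET fluorescence was the read-out after a 1 h room-temperature substrate step, following 17 h compound treatment at 37C of HEK293H cells expressing a UAS-driven bla reporter responsive to PPARg.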
# Peroxisome proliferator-activated receptor gamma (Homo sapiens), sequence (P37231 whole entry, looked up): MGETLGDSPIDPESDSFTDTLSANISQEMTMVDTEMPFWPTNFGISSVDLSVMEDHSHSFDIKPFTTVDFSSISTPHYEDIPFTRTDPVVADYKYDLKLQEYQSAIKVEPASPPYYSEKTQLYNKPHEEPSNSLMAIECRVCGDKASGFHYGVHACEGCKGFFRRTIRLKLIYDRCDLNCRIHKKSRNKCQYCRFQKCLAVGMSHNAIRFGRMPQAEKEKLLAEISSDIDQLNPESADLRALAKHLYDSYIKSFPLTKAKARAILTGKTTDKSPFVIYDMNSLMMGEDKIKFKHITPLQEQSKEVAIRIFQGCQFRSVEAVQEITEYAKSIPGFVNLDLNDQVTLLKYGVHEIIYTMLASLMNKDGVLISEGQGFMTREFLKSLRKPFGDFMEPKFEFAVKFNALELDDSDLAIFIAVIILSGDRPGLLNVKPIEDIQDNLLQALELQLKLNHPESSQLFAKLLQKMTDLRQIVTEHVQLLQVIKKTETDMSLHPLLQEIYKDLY
SMILES,Potency,activation
CO[C@H]1C=CO[C@@]2(C)Oc3c(C)c(O)c4c(O)c(c(/C=N/N5CCN(C)CC5)c(O)c4c3C2=O)NC(=O)/C(C)=C\C=C[C@H](C)[C@H](O)[C@@H](C)[C@@H](O)[C@@H](C)[C@H](OC(C)=O)[C@@H]1C,inactive,
CC1=C(/C=C/C(C)=C/C=C/C(C)=C/C(=O)O)C(C)(C)CCC1,535 nM (active),
NCCNc1cccc2ccccc12,inactive,
c1ccc2[nH]c(-c3cscn3)nc2c1,inactive,
O=C1OC(c2ccc(O)cc2)(c2ccc(O)cc2)c2ccccc21,,-3.3%
NC(=O)N/N=C/c1ccc([N+](=O)[O-])o1,inactive,
CC1=NN(c2ccccc2)C(=O)C1,inactive,
C[C@]12C[C@H](O)[C@H]3[C@@H](CCC4=CC(=O)CC[C@@]43C)[C@@H]1CC[C@@H]2C(=O)CO,inactive,
CCn1cc(C(=O)O)c(=O)c2ccc(C)nc21,inactive,
CC(=O)/C=C/C1=C(C)CCCC1(C)C,inactive,
COc1ccccc1NC(=O)CC(C)=O,inactive,
CC(C)=CCC/C(C)=C/CO,inactive,
C[C@]12CC[C@@H]3c4ccc(O)cc4C[C@@H](CCCCCCCCCS(=O)CCCC(F)(F)C(F)(F)F)[C@H]3[C@@H]1CC[C@@H]2O (stereo not given in full),,-3.94%
O=C(OCc1ccccc1)c1ccccc1,inactive,
O=C(O)CN(CC(=O)O)CC(=O)O,inactive,
CCCCOCCOCCSC#N,,5.5% [at 78.9 µM]
C#C[C@]1(O)CC[C@H]2[C@@H]3CCc4cc(O)ccc4[C@H]3CC[C@@]21C,inactive,
NC(=O)c1ccc([N+](=O)[O-])cc1Cl,inactive,
COc1ccc(C(=O)c2ccccc2)c(O)c1,inactive,
C[C@]12C=CC(=O)C=C1CC[C@@H]1[C@@H]2C(=O)C[C@@]2(C)[C@H]1CC[C@]2(O)C(=O)CO,inactive,
CC(C)(C)CC(C)(C)c1ccc(O)c(-n2nc3ccccc3n2)c1,inactive,
C/C=C/c1ccc(O)c(OC)c1,inactive,

# Biological target: Peroxisome proliferator-activated receptor gamma (Homo sapiens) (UniProt P37231)
# Assay: qHTS assay to identify small molecule antagonists of the peroxisome proliferator-activated receptor gamma (PPARg) signaling pathway (AID 743191; calls by dose curve; further: nearly all actives have a fitted effect of over 30% in size)
# Settings: HEK293H PPARg-UAS-bla, beta-lactamase ratio, antagonist, 17 h; series mostly up to 62.6 µM; ratio activity, negative = inhibition: at the top concentration
# How it was run: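 GeneBLAzer PPARg UAS-bla HEK293H cells carrying a UAS-driven beta-lactamase reporter were plated at 3000 cells/well, preincubated 5 h at 37C, then given compound for 17 h at 37C; LiveBLAzer B/G FRET substrate was read after 1 h at room temperature.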
SMILES,Potency,"ratio activity, negative = inhibition"
c1ccc2[nH]c(-c3cscn3)nc2c1,inactive,
Cc1cccc(Nc2cc(Cl)nc(SCC(=O)O)n2)c1C,inactive,
CCn1cc(C(=O)O)c(=O)c2ccc(C)nc21,inactive,
C[C@]12CC[C@@H]3c4ccc(O)cc4C[C@@H](CCCCCCCCCS(=O)CCCC(F)(F)C(F)(F)F)[C@H]3[C@@H]1CC[C@@H]2O (stereo not given in full),inactive,
O=C(OCc1ccccc1)c1ccccc1,inactive,
O=C(O)CN(CC(=O)O)CC(=O)O,,-10.4% [at 81.1 µM]
NC(=O)c1ccc([N+](=O)[O-])cc1Cl,inactive,
COc1ccc(C(=O)c2ccccc2)c(O)c1,,0.395%
C[C@]12C=CC(=O)C=C1CC[C@@H]1[C@@H]2C(=O)C[C@@]2(C)[C@H]1CC[C@]2(O)C(=O)CO,,14.7%
CC(C)(C)CC(C)(C)c1ccc(O)c(-n2nc3ccccc3n2)c1,,-23.6%

# Tested on: not listed separately
# Assay: qHTS assay to identify small molecule antagonists of the peroxisome proliferator-activated receptor gamma (PPARg) signaling pathway - cell viability counter screen (AID 743194); further: nearly all actives have a fitted effect of over 55% in size
# Settings: PPARg-bla HEK293H viability, CellTiter-Glo luminescence, 17 h, co-treated with 50 nM rosiglitazone; series mostly up to 62.6 µM; activity change, negative = cytotoxicity: at the top concentration
# How it was run: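 PPARg-UAS-bla HEK293H cells were plated, rested 5 h at 37 C, then treated with compounds plus rosiglitazone (50 nM final) for 17 h at 37 C; viability was then read by CellTiter-Glo luminescence after 30 min at room temperature.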
SMILES,Potency,"activity change, negative = cytotoxicity"
CO[C@H]1C=CO[C@@]2(C)Oc3c(C)c(O)c4c(O)c(c(/C=N/N5CCN(C)CC5)c(O)c4c3C2=O)NC(=O)/C(C)=C\C=C[C@H](C)[C@H](O)[C@@H](C)[C@@H](O)[C@@H](C)[C@H](OC(C)=O)[C@@H]1C,inactive,
NC(=O)NO,inactive,
CC1=C(/C=C/C(C)=C/C=C/C(C)=C/C(=O)O)C(C)(C)CCC1,inactive,
c1ccc2[nH]c(-c3cscn3)nc2c1,inactive,
O=C1OC(c2ccc(O)cc2)(c2ccc(O)cc2)c2ccccc21,inactive,
NC(=O)N/N=C/c1ccc([N+](=O)[O-])o1,,9.87%
CC1=NN(c2ccccc2)C(=O)C1,inactive,
Cc1cccc(Nc2cc(Cl)nc(SCC(=O)O)n2)c1C,inactive,
CCc1cc(C(N)=S)ccn1,inactive,
C[C@]12C[C@H](O)[C@H]3[C@@H](CCC4=CC(=O)CC[C@@]43C)[C@@H]1CC[C@@H]2C(=O)CO,inactive,
CCn1cc(C(=O)O)c(=O)c2ccc(C)nc21,inactive,
CC(=O)/C=C/C1=C(C)CCCC1(C)C,inactive,
COc1ccccc1NC(=O)CC(C)=O,,1.03%
CC(C)=CCC/C(C)=C/CO,inactive,
C[C@]12CC[C@@H]3c4ccc(O)cc4C[C@@H](CCCCCCCCCS(=O)CCCC(F)(F)C(F)(F)F)[C@H]3[C@@H]1CC[C@@H]2O (stereo not given in full),inactive,
O=C(OCc1ccccc1)c1ccccc1,inactive,
O=C(O)CN(CC(=O)O)CC(=O)O,,-2.84%
CCCCOCCOCCSC#N,inactive,
C#C[C@]1(O)CC[C@H]2[C@@H]3CCc4cc(O)ccc4[C@H]3CC[C@@]21C,inactive,
NC(=O)c1ccc([N+](=O)[O-])cc1Cl,inactive,
C[C@]12CC[C@@H]3c4ccc(O)cc4CC[C@H]3[C@@H]1CCC2=O,inactive,
Cc1c(N(C)C)c(=O)n(-c2ccccc2)n1C,inactive,
COc1ccc(C(=O)c2ccccc2)c(O)c1,inactive,
NC(=O)OCC(COC(N)=O)c1ccccc1,inactive,
COc1ccc(O)cc1,inactive,
C[C@]12C=CC(=O)C=C1CC[C@@H]1[C@@H]2C(=O)C[C@@]2(C)[C@H]1CC[C@]2(O)C(=O)CO,inactive,
O=c1cc[nH]c(=O)[nH]1,,2.98%
C/C=C/c1ccc(O)c(OC)c1,inactive,
